An excerpt weighted towards active compounds, which were near 32% of everything screened.
CYP2C9 inh: human CYP2C9 inhibition; CYP2C9 Supersomes, luciferin-H conversion, luminescence; inhibition, % at 5 µM; actives 20% (n = 96,000); P11712;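 active = blocking of liver enzyme CYP2C9 beyond about 50% at 5 µM, limit read from the data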
PostGolgi ctrl: inhibits growth of the yeast control strain. efflux-deficient yeast background strain, growth absorbance A615, 16 h. inhibition, % at 10 µM. actives 5% (n = 98,000). AID 738
CYP2C19 act: activators of human cytochrome P450 2C19. P33261. 96,000 tested, under 10 active. activation factor at 5 µM. recombinant CYP2C19, luciferin-H EGE luminescence; stronger effect = higher value; 0 = fully inhibited enzyme, 1 = untreated enzyme;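 active = activation factor of at least 2 at 5 µM in the primary screen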;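 also: 0 = wells with 2.5 mM tranylcypromine and 1 = vehicle-only wells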
Target sequence (P33261 whole entry, looked up): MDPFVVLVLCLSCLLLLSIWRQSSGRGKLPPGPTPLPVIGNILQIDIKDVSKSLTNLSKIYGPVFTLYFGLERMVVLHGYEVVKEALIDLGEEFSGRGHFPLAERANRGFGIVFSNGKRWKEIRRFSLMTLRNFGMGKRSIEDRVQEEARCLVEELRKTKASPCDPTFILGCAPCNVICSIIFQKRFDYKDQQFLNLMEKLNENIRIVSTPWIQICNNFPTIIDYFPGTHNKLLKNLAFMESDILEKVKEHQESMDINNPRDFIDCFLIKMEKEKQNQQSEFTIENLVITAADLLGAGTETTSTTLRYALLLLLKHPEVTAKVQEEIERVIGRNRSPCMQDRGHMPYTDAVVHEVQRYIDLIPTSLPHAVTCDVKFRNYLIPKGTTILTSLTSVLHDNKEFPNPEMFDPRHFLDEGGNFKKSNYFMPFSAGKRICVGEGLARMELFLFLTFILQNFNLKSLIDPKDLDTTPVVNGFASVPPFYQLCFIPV
CYP2C19 inh: blocks human cytochrome P450 2C19; P33261; CYP2C19 Supersomes, luciferin-H EGE luminescence, 30 min; inhibition, % at 5 µM; actives 21% (n = 96,000); AID 778;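 active = CYP2C19 inhibition above a set limit at 5 µM in the primary screen, cut at about 50% in these data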;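 also: plate controls were negative control wells for no effect and 2.5 mM tranylcypromine positive control for full effect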
CYP2C9 activ: increases human cytochrome P450 2C9 activity. activation factor at 5 µM. recombinant CYP2C9, luciferin-H conversion, luminescence; stronger effect = higher value; factor 1 = untreated enzyme, 0 = blocked. actives 1.4% (n = 96,000);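 active = activation factor of 2 or more for CYP2C9 at a 5 µM dose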;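 also: 0 = sulfaphenazole-blocked wells and 1 = vehicle-only wells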
PostGolgi yeast: growth inhibition of a yeast mutant, post-Golgi transport screen; inhibition, % at 10 µM; actives 0.9% (n = 98,000); post-Golgi transport phenotypic cell assay;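 also: yeast cells grown in 1536-well plates; yeast grown about 18 h at 30C before absorbance read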
Active calls of the source: *; / = no result shown. Rule as the data show it, unless noted: active = inhibition above about 30%; inactive = the rest.

SMILES | CYP2C9 inh | PostGolgi ctrl | CYP2C19 act | CYP2C19 inh | CYP2C9 activ | PostGolgi yeast
CN1CCN(CC(=O)N2c3ccccc3C(C)(c3ccc(Cl)cc3)CC2(C)C)CC1 (stereo not given) | 0 | 39* | 0.9 | 6 | 1 | 3
CCC1CCCCN1C(=O)CSc1nc(N)c(NC(=O)c2ccc(OC)c(OC)c2)c(=O)[nH]1 (stereo not given) | 13 | 0 | 1 | -4 | 0.9 | -1
CCOC(=O)c1c(C(C)(C)C)oc2ccc(OCC#N)cc12 | 57* | 10 | 0.8 | 20 | 0.4 | -11
COCCCn1c(SCC(=O)Nc2ccc(C(=O)OC)cc2)nc2ccccc2c1=O | 88* | 6 | 0.2 | 78* | 0.1 | -9
C=CCn1c(=O)n(CCOC)c(=O)c2sc3ccccc3c21 | 11 | -7 | 0.9 | 11 | 0.9 | 7
COCC(C)n1c(C)cc(C(=O)CN2C(=O)NC3(CCCCC3C)C2=O)c1C (stereo not given) | -69 | 16 | 1.2 | -19 | 1.7 | 9
CCc1ccc(-c2cc(C(=O)Nn3cnnc3)c3ccccc3n2)cc1 | 99* | 7 | 0.2 | 83* | 0 | -10
Cc1ccccc1NC(=O)c1sc2nc[nH]c(=O)c2c1C | -22 | 1 | 1.1 | -9 | 1.2 | -3
Cc1cc(C)nc(NC2=NCC(=O)N2c2ccc3c(c2)OCCO3)n1 | -1 | 13 | 0.9 | 7 | 1 | 4
COc1ccc(Nc2nc(NC(C)(C)C)nc(N3CCCC3)n2)c(OC)c1 | -4 | 63* | 0.9 | 12 | 1 | 5
COC(=O)C(O)(CC(=O)Nc1ccc(OC(F)(F)F)cc1)C(F)(F)F (stereo not given) | 17 | 6 | 0.9 | 8 | 0.8 | 3
Cc1ccc2nc3c(cc(C#N)c(=O)n3CC3CCCO3)c(=O)n2c1 (stereo not given) | 13 | 2 | 1 | 2 | 0.9 | -2
Cc1cccnc1NC(=O)C1CCN(S(=O)(=O)c2ccc3c(c2)CCC(=O)N3)CC1 | 26 | 10 | 0.9 | 6 | 0.7 | -2
Cc1ccc(SCCC(=O)NCC2CCCO2)cc1 (stereo not given) | 7 | -1 | 0.7 | 27 | 0.9 | 0
CCC(C)[C@H](N)c1nnc(SCc2cccc(F)c2)o1 (stereo not given in full) | -6 | 7 | 0.4 | 62* | 1.1 | 4
CCOC(=O)CC(=O)CSc1nnc(Cn2c(=O)sc3ccccc32)n1C | 0 | 0 | 1 | 2 | 1 | -2
CN(C)C(=O)N1CCC(C(=O)NCc2ccccc2)CC1 | 6 | 38* | 1 | 0 | 0.9 | -8
COc1ccc(S(=O)(=O)N2CCC(C(=O)N3CCCC3)CC2)cc1Cl | 22 | -8 | 0.1 | 89* | 0.8 | -8
COc1ccc(NC(=O)C(=O)N/N=C/c2cccnc2)c(OC)c1 | -30 | -3 | 1 | -4 | 1.3 | 6
Cc1onc(-c2c(Cl)cccc2Cl)c1C(=O)NCC1CCCO1 (stereo not given) | 18 | -4 | 0.8 | 25 | 0.8 | 0
O=C(Nn1c(Cc2cccs2)nc2ccccc2c1=O)c1cccs1 | 80* | -1 | 0.2 | 84* | 0.2 | -10
COc1ccc(-c2nc(-c3ccccc3)[nH]c(=O)c2C#N)cc1 | 65* | 4 | 1.2 | -16 | 0.3 | -6
COc1ccc(-n2nnc3c(=O)n(C/C=C/c4ccccc4)cnc32)cc1 | 20 | 9 | 1 | -1 | 0.8 | -7
COc1ccc(CC(=O)c2c(O)cc(O)cc2O)cc1OC | 88* | 12 | 0.2 | 77* | 0.1 | 1
Cc1ccc2cc(CCNC(=O)C3CCCC3)c(=O)[nH]c2c1 | -11 | 12 | 1 | 0 | 1.1 | 4
SMILES | CYP2C9 inh | PostGolgi ctrl | CYP2C19 act | CYP2C19 inh | CYP2C9 activ | PostGolgi yeast
CC(C)[C@H](NC(=O)OC(C)(C)C)C(=O)N/N=C/c1cccc2nccnc12 | 23 | 5 | 1 | -5 | 0.8 | -5
O=C(COC(=O)CCCNC(=O)c1ccc(Cl)cc1)NC1CC1 | -12 | -2 | 1.2 | -15 | 1.1 | 2
Cc1nc2sc(C(c3cccc(F)c3)N3CCCCC3)c(O)n2n1 (stereo not given) | 12 | 7 | 0.7 | 28 | 0.9 | -2
C=CCOC(=O)C1=C(C)NC(=O)NC1C1CC=CCC1 (stereo not given) | 49 | 0 | 0 | 98* | 0.5 | 2
CCOC(=O)N1CCN(C(=O)CSc2ncnc3ccccc23)CC1 | 4 | -3 | 1.1 | -7 | 1 | 21
CCCCCc1ccc(-c2ccc(=O)[nH]n2)cc1 | -4 | 31* | 1.1 | -9 | 1 | -6
CCC(=O)N1c2ccccc2NC2=C(C(=O)CCC2)C1c1ccccc1 (stereo not given) | 8 | -4 | 1 | 1 | 0.9 | -4
COC(=O)c1nc2n(n1)C(c1cccc(Cl)c1)C1=C(CC(C)(C)CC1=O)N2 (stereo not given) | 13 | 7 | 1 | 1 | 0.9 | -1
O=C(CSc1ncnc2c1oc1ccccc12)Nc1cccc(Cl)c1 | 60* | -6 | 0.7 | 32 | 0.4 | 4
CCOc1ccc(C(=O)NCC(=O)OCC(=O)Nc2ccccc2OC)cc1 | -21 | 3 | 0.5 | 46 | 1.2 | 3
Cc1noc(C)c1C(=O)Nc1ccc(F)cc1F | -6 | 6 | 1 | 3 | 1.1 | 6
O=C(Nc1nc(-c2ccccn2)cs1)c1ncc(Cl)c(Cl)c1Cl | -46 | 39* | 1.1 | -6 | 1.5 | 82*
Cc1cc(C(=O)NCc2cccs2)cs1 | 18 | -3 | 0.3 | 73* | 0.8 | -9
COc1nc(-c2ccncc2)nc2ccccc12 | 72* | 10 | 0.3 | 74* | 0.3 | 4
CCOC(=O)CSc1n[nH]c(NC(=O)c2ccccc2)n1 | -3 | 0 | 0.6 | 40 | 1 | -3
O=C1c2ccccc2C(Nc2ccc3c(c2)OCO3)N1Cc1ccco1 (stereo not given) | / | 3 | / | / | / | -6
COc1ccc(N2CCN(C(=O)c3cc4c(-c5ccc(Cl)cc5)nn(C)c4s3)CC2)cc1 | 64* | 6 | 0.8 | 23 | 0.4 | -3
O/N=C(\COc1ccccc1O)c1ccccc1 | 37 | 17 | 0.1 | 93* | 0.6 | 13
CC(CCc1ccccc1)NC(=O)CSc1nc(N)cc(N)n1 (stereo not given) | 22 | -6 | 0.4 | 56* | 0.8 | 20
COc1ccc(-c2cnc(OC(C)(C)C)nc2OC(C)(C)C)cc1OC | 26 | 3 | 0.9 | 8 | 0.7 | -9
Cc1cc(NC(=O)CSc2nc3c(sc4ccccc43)c(=O)n2CCCN2CCOCC2)n[nH]1 | 20 | 4 | 0.5 | 52* | 0.8 | 0
O=C(c1ccc(CNc2c(N3CCOCC3)c(=O)c2=O)cc1)N1CC=C(c2ccccc2)CC1 | 59* | -2 | 0.6 | 43 | 0.4 | 15
COc1ccc(C2CC(O)(C(C)(C)O)NO2)cc1 (stereo not given) | 13 | -5 | 0.9 | 6 | 0.9 | 10

From PubChem
